AMA1 RON2 block: qHTS for Inhibitors of AMA1-RON; Towards Development of Antimalarial Drug Lead: Primary Screen. Plasmodium falciparum AMA1 (3D7) - RON2 peptide interaction. AlphaScreen AMA1-biotinylated RON2 peptide binding. Potency, µM (titrated, usually from 58.2 µM), inactives show at the highest dose activity change, negative = inhibition, hits mostly inhibitors. 360,000 compounds, 0.2% hits; active means well fitted inhibition curve with a large enough effect; inconclusive means small, poorly fitted or top-dose-only effect; inactive means no such curve, though single readings can be large or run the other way;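 further: potency means the concentration at half of the fitted maximal effect; 0% = vehicle wells and -100% = peptide control; nearly all actives have a fitted effect of over 45% in size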
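AMA1 (3D7) with his tag at 25 nM final met compounds first, then biotinylated RON2 peptide at 25 nM; detection used donor plus acceptor beads, 10 µg/mL apiece, read by AlphaScreen after 30 min at room temperature.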
SARS PLP yeast: qHTS of Yeast-based Assay for SARS-CoV PLP; S. cerevisiae expressing SARS-CoV PLpro, growth rescue; Potency, µM (top dose mostly 32.9 µM), for inactives: at the top dose activity, positive = growth rescue, actives largely listed as activators; 330,000 compounds, 0.19% hits; further: potency means the concentration at half of the fitted maximal effect; 0% is about no effect; nearly all actives have a fitted effect of over 55% in size
NS1 inh: qHTS Assay for Inhibitors of Influenza NS1 Protein Function; Potency, µM (doses to about 46.1 µM), for the others: top-dose activity, positive = more growth; 270,000 compounds, 0.4% hits; further: potency means the concentration at half of the fitted maximal effect; actives are rising curves; nearly all actives have a fitted effect of over 50% in size
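OD600 was taken as the measure of yeast growth restored by compound in an NS1-expressing S. cerevisiae strain. Cells had been washed out of glucose medium and diluted 1:100 into galactose -URA medium, pH 6.0.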
NS1 inh valid: Assay for Inhibitors of Influenza NS1 Protein Function: Hit Validation; shares compounds with NS1 inh; influenza NS1 function cell assay, 15-point titration; activity change, negative = inhibition, % at 32.9 µM; 1,400 tested, under 10 active; AID 492980, 2010; further: 0% is about no effect
Flu PR8 replic: Assay for Inhibitors of Influenza NS1 Protein Function: Influenza virus replication assay in MDCK cells infected with virus A/PR/8/34. shares compounds with NS1 inh. MDCK infected influenza A/PR/8/34, virus titer TCID50; stronger effect = lower value. virus titer (log TCID50), log10 TCID50 at 5 µM. 95 compounds, 30% hits. AID 504647, 2011; call rule not given here
Starred values were filed as active, the others as inactive; ? = inconclusive; / = no result shown; [ ] = remark or other dose. Sampled rows, rich in hits. Any-hit rate of the full collection: about 0.65%. Unless noted, the call rests on the fitted dose curve.

SMILES	AMA1 RON2 block	SARS PLP yeast	NS1 inh	NS1 inh valid	others
COc1ccc(CNC(=O)c2ccc3c(c2)N(C)CCS3)cc1	-4%	-6%	6%	/
Cc1oc(-c2ccccc2Cl)nc1CS(=O)CC(=O)N1CCN(c2ccccc2)CC1 (configuration not stated)	-17%	0%	-10%	/
NNC(=O)CNC(c1ccccc1)c1cc(Br)ccc1NC(=O)c1cccc(Cl)c1 (configuration not stated)	35%	4%	11µM*	15
COc1cc(/C=C2/C(=O)NC(=O)N(c3ccccc3)C2=O)ccc1O	-9%	26%	?	34
COc1cc(OC)cc(C(=O)NNC(=S)NC(=O)c2cccnc2)c1	-4%	3%	-26%	/
O=C(CC1CCCC1)N1CCN(S(=O)(=O)c2ccccc2)CC1	14%	0%	/	/
COc1cc2c(cc1OC)/C(=C/C(=O)N1CCOCC1)NC(C)(C)C2	-3%	-3%	?	1
COC(=O)c1ccc(CS(=O)(=O)c2ccccc2C)o1	-4%	-2%	1µM*	21
O=C1CN(C(=O)CSc2nc3cc(Cl)ccc3c(=O)n2Cc2ccccc2)c2ccccc2N1	51%	7%	?	/
COc1ccccc1-n1c(SCC(=O)NCc2ccc3c(c2)OCO3)nc2cc([N+](=O)[O-])ccc21	?	6%	13µM*	1
CCCCC1=CC2=C(c3ccco3)C(=O)C(C)(OC(=O)c3ccc(OC)cc3)C(=O)C2=CN1CCc1ccccn1 (configuration not stated)	0%	0%	?	20
C=CC[C@@H](CC(=O)OC(C)(C)C)C(=O)OC[C@H]1CCCN1C(=O)[C@@H](CC=C)CC(=O)NCCO	1%	-6%	/	/
Fc1cccc(CNc2ncnc3ccc(-c4ccc5c(c4)OCO5)cc23)c1	/	3%	/	/
CCCOC(=O)Oc1ccc2c(=O)c(Oc3cc(C)cc(C)c3)coc2c1	25%	-24%	-29%	/
O=C(NC1CCCCC1)C(c1cccnc1)N(C(=O)c1csnn1)c1ccc(F)cc1 (configuration not stated)	4%	0%	-1%	/
Cc1cccc(Cn2c(N3CCN(C)CC3)nc3c2c(=O)n(C)c(=O)n3C)c1	4%	4%	-3%	/
CC1(C)CC(=O)C2=C(C1)O[C@@]1(CCCCN3C(=O)c4ccccc4C3=O)Cc3cc(C#N)ccc3C2O1	/	2%[6.58 µM]	8%	/
O=C(CSc1nc(O)c(Cc2ccccc2)c(=O)[nH]1)N1CCOCC1	8%	3%	?	14	Flu PR8 replic=8.5
CC(NC(=S)Nc1ccc(OC(F)F)cc1OC(F)F)C(C)(C)C (configuration not stated)	23%	-9%	-32%	/
Cc1c(C(=O)OCC(=O)N2CC(C)OC(C)C2)oc2ccc(Br)cc12 (configuration not stated)	4%	-7%	0.45µM*	?
C=C1C(=O)C=C[C@]2(C)C[C@@H]3OC(=O)[C@](C)(O)[C@H]3C[C@@H]12	1%	-6%	?	0
OCc1nc2ccccc2n1CCOc1ccccc1	31%	/	/	/
CC(C)C[C@H]1CN(CCCC[C@H]2CNC(=O)C(=O)N2CCc2ccccc2)C(=O)C(=O)N1CCc1ccccc1	-3%	/	/	/
CCCN1CNC(=S)N(Cc2ccccc2)C1	-10%	8%	9%	/
Cc1ccc2ccc(C(Nc3ccccc3)c3ccccc3)c(O)c2n1 (configuration not stated)	47%	/	/	/
SMILES	AMA1 RON2 block	SARS PLP yeast	NS1 inh	NS1 inh valid	others
Cc1ccc2c(c1)NCC(C(=O)NC1CCCCC1)O2 (configuration not stated)	6%	-2%	7.9µM*	1
Cc1ncnc(N)c1CCCNc1ccccc1	-23%	/	/	/
CCOc1ccc(CN(C(=O)c2oc3ccccc3c2C)C2CCS(=O)(=O)C2)cc1 (configuration not stated)	-15%	-3%	-59%	/
NC(=O)CC(NC(=O)Cc1cccc2ccccc12)c1ccc(N2CCC(N3CCCC3)CC2)c([N+](=O)[O-])c1 (configuration not stated)	-1%	-1%	-16%	/
NC(=S)NNC(=O)c1cccc(Cl)c1	46%	-1%	3.2µM*	7
Cc1cccc(NC(=S)/N=C(\N)Nc2nc(C)c3ccccc3n2)c1	65%	?	10µM*	-37
OCC[C@H]1C[C@H](O)[C@@H](O)[C@]2(CCCc3ccccc3O2)O1	-5%	2%	/	/
COc1cc(/C=C2/C(=O)N(c3ccc(Br)cc3)N=C2C)cc(OC)c1OC	-3%	-3%	11µM*	-17
Cc1ccc(/C=C/C(=O)Oc2ccc(C#N)cc2)o1	/	-3%	?	-28	Flu PR8 replic=7.5*
O=C(N/N=C/c1c[nH]c2ccccc12)c1cc(-c2ccc3ccccc3c2)n[nH]1	4%	-3%	?	-3
COc1ccc2cc(C3=CCCC3(C)C(=O)O)ccc2c1 (configuration not stated)	-7%	/	/	/
COc1ccc(OC)c(NC(=O)COc2ccc(S(=O)(=O)N3CCCC3)cc2)c1	-7%	-5%	?	-8
Cc1c(C(=O)c2ccc(Cl)c(Cl)c2)cnc2cc3c(cc12)OCO3	-16%	-17%	5%	/
CCN1C(=O)[C@H]2[C@@H](c3ccc(C(F)(F)F)cc3)N[C@]3(CCCN(Cc4ccc(OC)cc4)C3=O)[C@H]2C1=O	7%	/	/	/
N#Cc1ccc(S(=O)(=O)N2CCCCC2c2cc(C(=O)N3CCOCC3)no2)cc1 (configuration not stated)	-6%	/	/	/
CC1CN(C(=O)CCC(=O)N2CCCCC2)c2ccccc2O1 (configuration not stated)	-1%	4%	-1%	/
Cc1ccc(NC(=O)CC(=O)c2ccc([N+](=O)[O-])cc2)cc1S(=O)(=O)Nc1cccc(Cl)c1	29%	0%	14µM*	7	Flu PR8 replic=7.5*
CCOc1cc(NC(=O)c2cccs2)c(OCC)cc1NC(=O)CCC(=O)NCC1CCCO1 (configuration not stated)	?	1%	/	/
CCc1cc2c(=O)n(Cc3ccco3)c(SCC(=O)NCC3CCCO3)nc2s1 (configuration not stated)	-4%	3%	9%	/
C=CCNC(=O)C1CC(=O)N(c2ccc(OCC(=O)Nc3c(C)cccc3C)cc2)C1 (configuration not stated)	8%	0%	?	-17
CC(C)CNC(=O)C(=O)NCC1OCCCN1S(=O)(=O)c1ccc2c(c1)OCCO2 (configuration not stated)	-8%	-2%	1%	/
COc1ccccc1CCC(=O)Nc1ccc(S(=O)(=O)Nc2nccs2)cc1	-4%	-1%	/	/
N#CSCC(=O)c1cccc2ccccc12	-2%	-91%	-20%	/
Cc1ccc(S(=O)(=O)N2CC(=NO)C2)cc1	22%	-1%	6.3µM*	14
CCOC(=O)CSc1nc2ccccc2c(=O)n1CCN1CCOCC1	0%	8%	-2%	/

Compound activity: PubChem BioAssay, National Center for Advancing Translational Sciences (NCATS)
